Experimental data reported in PubChem BioAssay (EPA / NIEHS).
Inconclusive results are not listed. Some structures have more than one record in an assay (separate samples or runs), and their calls can disagree. Calls of active or inactive are those of the source. Rule for the calls: active = hit-call score of the fitted dose curve at least 0.9, where 1 is the maximum; inconclusive = response in the unintended direction; inactive = score below 0.9.

Assays:
[1] = target: chimpanzee Androgen Receptor (AR), AR (gene 747460) (UniProt O97775); assay: NVS_NR_cAR: NovaScreen (NVS) Nuclear Receptor Binding Assay for chimpanzee Androgen Receptor (AR) (AID 2283346);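 note: radioligand displacement from AR measured by scintillation counting in a cell-free assay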
Sequence of chimpanzee Androgen Receptor (AR), AR (gene 747460) (O97775 whole entry, looked up): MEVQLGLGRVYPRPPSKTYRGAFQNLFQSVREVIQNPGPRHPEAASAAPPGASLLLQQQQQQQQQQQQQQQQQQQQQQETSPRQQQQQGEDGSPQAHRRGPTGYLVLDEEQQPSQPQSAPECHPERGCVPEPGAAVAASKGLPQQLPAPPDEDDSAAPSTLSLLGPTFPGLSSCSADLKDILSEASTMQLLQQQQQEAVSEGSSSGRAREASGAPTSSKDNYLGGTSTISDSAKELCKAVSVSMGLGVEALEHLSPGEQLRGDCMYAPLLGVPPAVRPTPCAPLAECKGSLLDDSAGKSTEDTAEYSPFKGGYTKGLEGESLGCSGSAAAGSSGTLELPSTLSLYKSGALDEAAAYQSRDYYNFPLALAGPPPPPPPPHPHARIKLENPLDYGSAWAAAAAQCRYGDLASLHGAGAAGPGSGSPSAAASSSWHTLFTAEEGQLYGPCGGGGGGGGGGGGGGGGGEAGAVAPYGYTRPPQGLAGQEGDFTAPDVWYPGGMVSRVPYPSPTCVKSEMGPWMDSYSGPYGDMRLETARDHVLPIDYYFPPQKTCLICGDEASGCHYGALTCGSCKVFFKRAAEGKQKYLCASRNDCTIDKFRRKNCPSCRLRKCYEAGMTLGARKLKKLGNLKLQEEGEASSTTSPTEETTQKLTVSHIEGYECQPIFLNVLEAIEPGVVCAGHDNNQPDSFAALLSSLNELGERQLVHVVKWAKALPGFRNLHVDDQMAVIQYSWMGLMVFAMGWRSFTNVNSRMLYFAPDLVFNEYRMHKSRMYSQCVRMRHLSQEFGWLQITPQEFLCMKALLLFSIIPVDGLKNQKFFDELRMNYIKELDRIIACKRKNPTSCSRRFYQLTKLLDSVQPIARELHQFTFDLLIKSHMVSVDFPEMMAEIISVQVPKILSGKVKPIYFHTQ
Summary of the method: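 Cell-free radioligand displacement using receptor protein extracted from Sf9/Sf21 cells; bound radioligand measured by scintillation counting 72 hours after chemical dosing. Loss of signal versus DMSO baseline indicates binding; primary screen single-concentration in duplicate at 25 uM, actives followed in concentration series.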

[2] = target: Estrogen receptor beta (Homo sapiens) (UniProt Q92731); assay: OT_ER_ERbERb_0480: Odyssey Thera (OT) 8-hour HEK293T Protein-Complementation Assay for Estrogen Receptor-beta/-beta Homodimer (AID 2283357);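 note: active means signal gain over DMSO baseline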
Sequence of Estrogen receptor beta (Homo sapiens) (Q92731 whole entry, looked up, the tested form may be a part): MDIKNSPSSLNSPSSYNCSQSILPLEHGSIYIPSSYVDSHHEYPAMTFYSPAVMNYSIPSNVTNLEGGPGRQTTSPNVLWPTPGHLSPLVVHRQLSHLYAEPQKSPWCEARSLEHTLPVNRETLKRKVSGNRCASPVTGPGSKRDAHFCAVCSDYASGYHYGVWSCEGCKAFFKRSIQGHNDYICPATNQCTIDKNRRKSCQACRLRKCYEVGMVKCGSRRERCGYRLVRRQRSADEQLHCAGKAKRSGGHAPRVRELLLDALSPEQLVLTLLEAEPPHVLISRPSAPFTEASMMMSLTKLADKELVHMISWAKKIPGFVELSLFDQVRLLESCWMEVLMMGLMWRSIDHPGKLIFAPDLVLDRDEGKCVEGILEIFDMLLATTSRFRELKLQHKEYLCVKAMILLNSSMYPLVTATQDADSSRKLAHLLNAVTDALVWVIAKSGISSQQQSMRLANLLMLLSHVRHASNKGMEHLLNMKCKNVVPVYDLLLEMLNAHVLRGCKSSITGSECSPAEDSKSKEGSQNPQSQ
Summary of the method: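 Fluorescence gain from complemented reporter fragments on ER-beta LBD homodimer in HEK293T was quantified against DMSO controls after 8 h treatment, fixation in 4% formaldehyde and Draq5 staining.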

[3] = target: human Peroxisome Proliferator-activated Receptor alpha (PPARa), PPARA (gene 5465) (UniProt Q07869); assay: NVS_NR_hPPARa: NovaScreen (NVS) Nuclear Receptor Binding Assay for human Peroxisome Proliferator-activated Receptor alpha (PPARa) (AID 2283359);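 note: activity means loss of TR-FRET signal versus DMSO baseline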
Sequence of human Peroxisome Proliferator-activated Receptor alpha (PPARa), PPARA (gene 5465) (Q07869 whole entry, looked up): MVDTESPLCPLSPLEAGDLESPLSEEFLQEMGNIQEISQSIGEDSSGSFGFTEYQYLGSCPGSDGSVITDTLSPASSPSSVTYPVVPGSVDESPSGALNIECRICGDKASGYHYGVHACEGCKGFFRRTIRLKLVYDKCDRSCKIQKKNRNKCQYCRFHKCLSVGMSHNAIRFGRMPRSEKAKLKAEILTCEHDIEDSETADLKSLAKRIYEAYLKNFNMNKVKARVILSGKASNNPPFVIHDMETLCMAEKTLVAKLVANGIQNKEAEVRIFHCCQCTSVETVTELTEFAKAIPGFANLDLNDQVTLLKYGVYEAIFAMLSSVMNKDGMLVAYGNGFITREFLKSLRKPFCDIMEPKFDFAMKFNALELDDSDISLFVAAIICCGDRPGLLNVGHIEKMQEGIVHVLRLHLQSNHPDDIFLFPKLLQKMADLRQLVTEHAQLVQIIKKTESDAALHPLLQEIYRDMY
Summary of the method: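 One-hour incubation, cell-free extracted protein, TR-FRET binding readout; signal loss vs DMSO scored. Screen: 25 uM duplicates, confirmatory dose series for actives.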

[4] = target: PGR (gene 5241) (UniProt P06401); assay: NVS_NR_hPR: NovaScreen (NVS) Nuclear Receptor Binding Assay for human Progestron Receptor (PR) (AID 2283360)
Summary of the method: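 Cell-free radioligand binding using receptor protein extracted from T47D cells, read by scintillation counting 18 hours after dosing. Loss of signal relative to DMSO baseline indicates displacement; primary screen single concentration 25 uM in duplicate, actives followed in concentration series.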

[5] = target: Estrogen receptor (Homo sapiens) (UniProt P03372); assay: NVS_NR_hER: NovaScreen (NVS) Nuclear Receptor Binding Assay for human Estrogen Receptor (ER) (AID 2283348)
Sequence of Estrogen receptor (Homo sapiens) (P03372 whole entry, looked up, the tested form may be a part): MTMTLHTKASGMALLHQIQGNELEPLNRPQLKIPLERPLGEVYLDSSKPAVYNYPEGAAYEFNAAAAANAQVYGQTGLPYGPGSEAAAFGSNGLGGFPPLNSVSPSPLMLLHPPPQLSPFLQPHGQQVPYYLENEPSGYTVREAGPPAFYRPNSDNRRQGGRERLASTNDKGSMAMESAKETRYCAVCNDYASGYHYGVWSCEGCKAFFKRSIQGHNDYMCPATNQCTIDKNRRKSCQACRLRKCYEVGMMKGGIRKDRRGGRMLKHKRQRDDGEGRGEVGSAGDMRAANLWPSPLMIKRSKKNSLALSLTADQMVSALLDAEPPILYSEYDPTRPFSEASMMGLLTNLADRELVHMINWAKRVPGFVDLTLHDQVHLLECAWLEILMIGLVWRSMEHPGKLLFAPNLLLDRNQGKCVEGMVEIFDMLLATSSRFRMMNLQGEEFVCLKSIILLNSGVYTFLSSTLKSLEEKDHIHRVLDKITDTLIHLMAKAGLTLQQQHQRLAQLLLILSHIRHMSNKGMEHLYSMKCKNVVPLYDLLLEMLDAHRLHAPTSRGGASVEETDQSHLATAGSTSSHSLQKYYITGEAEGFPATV
Summary of the method: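 Radiodetection of ligand displacement in a lysate-based, cell-free format using MCF7 extracts, read at 18 hours. Duplicate 25 uM primary testing, then concentration series for actives.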

[6] = target: Estrogen receptor (Homo sapiens) (UniProt P03372); assay: OT_ER_ERaERa_1440: Odyssey Thera (OT) 24-hour HEK293T Protein-Complementation Assay for Estrogen Receptor-alpha/-alpha Homodimer (AID 2283349);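 note: hits raise fluorescence above DMSO for agonists and antagonists alike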
Summary of the method: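 Stably transfected HEK293T; ERα LBD homodimer PCA. 24 h dosing, fluorescence intensity read, gain-of-signal vs DMSO.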

[7] = target: Estrogen receptor (Homo sapiens) (UniProt P03372); assay: OT_ER_ERaERa_0480: Odyssey Thera (OT) 8-hour HEK293T Protein-Complementation Assay for Estrogen Receptor-alpha/-alpha Homodimer (AID 2283351);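 note: rise in fluorescence from reassembled reporter fragments on ERα LBD homodimer in nucleus or whole cell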
Summary of the method: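 HEK293T cells stably expressing a PCA pair of ER alpha LBD (residues 310-547) were dosed for 8 hours. The gain in fluorescence intensity, nuclear for agonists and whole-cell for antagonists, was measured by laser scanning cytometry against DMSO vehicle.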

[8] = target: Androgen Receptor/SRC-1 Co-activator, AR (gene 367) (UniProt P10275); assay: OT_AR_ARSRC1_0960: Odyssey Thera (OT) 16-hour HEK293T Protein-Complementation Assay for Androgen Receptor/SRC-1 Co-activator (AID 2283353);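 note: actives raise the signal above DMSO so potency reflects increased AR and SRC-1 complex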
Sequence of Androgen Receptor/SRC-1 Co-activator, AR (gene 367) (P10275 whole entry, looked up, the tested form may be a part): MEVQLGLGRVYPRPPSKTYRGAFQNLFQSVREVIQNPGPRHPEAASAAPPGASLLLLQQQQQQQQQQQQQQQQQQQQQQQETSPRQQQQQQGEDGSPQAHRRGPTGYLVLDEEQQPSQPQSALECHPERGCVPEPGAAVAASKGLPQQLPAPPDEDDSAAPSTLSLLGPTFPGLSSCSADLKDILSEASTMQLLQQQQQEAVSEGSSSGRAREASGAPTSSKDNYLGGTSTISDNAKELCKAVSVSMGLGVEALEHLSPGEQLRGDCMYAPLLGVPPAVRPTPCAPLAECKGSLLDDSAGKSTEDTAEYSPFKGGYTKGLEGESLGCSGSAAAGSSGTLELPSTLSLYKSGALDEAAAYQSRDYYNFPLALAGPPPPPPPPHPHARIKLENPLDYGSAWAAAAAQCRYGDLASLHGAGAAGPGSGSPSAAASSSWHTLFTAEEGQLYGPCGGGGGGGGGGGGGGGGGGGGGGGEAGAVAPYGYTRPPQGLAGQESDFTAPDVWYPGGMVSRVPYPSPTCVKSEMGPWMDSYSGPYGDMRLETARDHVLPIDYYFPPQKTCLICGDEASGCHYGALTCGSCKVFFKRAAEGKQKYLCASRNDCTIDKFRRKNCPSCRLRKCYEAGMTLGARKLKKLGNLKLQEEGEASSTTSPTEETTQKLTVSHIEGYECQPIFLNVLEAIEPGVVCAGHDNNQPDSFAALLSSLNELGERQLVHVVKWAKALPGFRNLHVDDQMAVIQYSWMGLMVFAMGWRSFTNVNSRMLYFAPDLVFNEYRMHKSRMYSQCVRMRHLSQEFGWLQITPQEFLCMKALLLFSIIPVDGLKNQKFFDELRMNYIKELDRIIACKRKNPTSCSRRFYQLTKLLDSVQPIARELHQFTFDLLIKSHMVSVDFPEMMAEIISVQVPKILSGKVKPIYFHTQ
Summary of the method: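 Endpoint is gain-of-signal N/C fluorescence ratio in the 488 nm channel versus DMSO, from at least 400 cells per image, measured 16 h post-dosing. Cells: HEK293T stably carrying split-Venus AR/SRC-1 complementation constructs.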

[9] = target: Androgen Receptor/SRC-1 Co-activator, AR (gene 367) (UniProt P10275); assay: OT_AR_ARSRC1_0480: Odyssey Thera (OT) 8-hour HEK293T Protein-Complementation Assay for Androgen Receptor/SRC-1 Co-activator (AID 2283354);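 note: hits raise the complementation signal above DMSO so AC50 marks enhancers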
Summary of the method: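 After 8 h dosing, stably expressing HEK293T cells with split-Venus AR/SRC-1 fusions were imaged (488, 635nm). The 488nm N/C ratio per image gave the endpoint, analysed in the positive direction against DMSO.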

[10] = target: Estrogen receptor (Homo sapiens) + Estrogen receptor beta (Homo sapiens) (UniProt P03372+Q92731); assay: OT_ER_ERaERb_1440: Odyssey Thera (OT) 24-hour HEK293T Protein-Complementation Assay for Estrogen Receptor-alpha/-beta Homodimer (AID 2283356);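 note: heteromer of ER alpha and ER beta binding domains; hits raise reporter fluorescence and both agonists and antagonists give an increase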
Sequence of Estrogen receptor (Homo sapiens) + Estrogen receptor beta (Homo sapiens) (P03372 whole entry, looked up, the tested form may be a part): as the sequence (P03372 whole entry, looked up, the tested form may be a part) above
Sequence of Estrogen receptor (Homo sapiens) + Estrogen receptor beta (Homo sapiens) (Q92731 whole entry, looked up, the tested form may be a part): as the sequence (Q92731 whole entry, looked up, the tested form may be a part) above
Summary of the method: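 HEK293T stably expressing a PCA of ER alpha LBD (aa 310-547) and ER beta LBD (aa 263-489). After 24 h compound exposure, mean fluorescence intensity in nucleus (agonists) or nucleus and cytoplasm (antagonists) measured by laser scanning cytometry versus vehicle.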

[11] = target: Bile acid receptor (Homo sapiens) (UniProt Q96RI1); assay: NVS_NR_hFXR_Agonist: NovaScreen (NVS) Nuclear Receptor Binding Assay for human Farnesoid X Receptor Agonism (FXR) (AID 2283347)
Summary of the method: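 Agonist-mode FXR assay read by time-resolved FRET 1 h after compound addition, using isolated human receptor protein without cells. Duplicate 25 uM single-point primary screen, concentration series for confirmed actives; DMSO as baseline.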

[12] = target: rat Mineralocorticoid Receptor (MR), Nr3c2 (gene 25672) (UniProt P22199); assay: NVS_NR_rMR: NovaScreen (NVS) Nuclear Receptor Binding Assay for rat Mineralocorticoid Receptor (MR) (AID 2283355)
Summary of the method: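 Single-concentration duplicate screen (25 uM) of radioligand binding in adrenalectomized rat brain supernatant; scintillation detection 24 h after dosing. Positive and negative controls ran on each plate, and confirmed actives went to concentration-response.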

[13] = target: Retinoic acid receptor alpha (Homo sapiens) (UniProt P10276); assay: NVS_NR_hRARa_Agonist: NovaScreen (NVS) Nuclear Receptor Binding Assay for human Retinoic Acid Alpha Receptor Agonism (RAR) (AID 2283361)
Sequence of Retinoic acid receptor alpha (Homo sapiens) (P10276 whole entry, looked up): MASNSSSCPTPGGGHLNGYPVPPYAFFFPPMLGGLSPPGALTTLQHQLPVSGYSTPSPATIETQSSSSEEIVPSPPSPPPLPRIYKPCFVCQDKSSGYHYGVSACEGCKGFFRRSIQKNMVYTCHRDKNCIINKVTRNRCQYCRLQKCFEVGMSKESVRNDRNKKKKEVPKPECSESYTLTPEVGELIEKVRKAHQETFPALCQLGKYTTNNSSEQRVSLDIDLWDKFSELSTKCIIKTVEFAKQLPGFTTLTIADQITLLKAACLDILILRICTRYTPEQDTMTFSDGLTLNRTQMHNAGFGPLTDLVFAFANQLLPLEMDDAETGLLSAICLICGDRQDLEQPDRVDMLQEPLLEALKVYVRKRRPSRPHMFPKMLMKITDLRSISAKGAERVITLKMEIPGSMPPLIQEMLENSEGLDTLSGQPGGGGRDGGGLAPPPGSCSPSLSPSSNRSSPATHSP
Summary of the method: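 Compounds screened at 25 uM, duplicate, then in concentration series if active. Detection: TR-FRET gain of signal versus DMSO after 2 h with cell-free extracted RARα.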

Oc1ccc(-c2ccccc2)cc1
AC50 [1]: 4.83 µM (active) | outcome [1]: inactive | AC50 [2]: 12.7 µM (active) | outcome [3]: inactive | AC50 [4]: 43.2 µM (active)

CC(C)(OO)c1ccccc1
outcome [5]: inactive | outcome [6]: inactive | outcome [7]: inactive

Cc1ccccc1C(=O)Nc1cccc(OC(C)C)c1
outcome [1]: inactive | outcome [6]: inactive | outcome [7]: inactive | outcome [8]: inactive | outcome [9]: inactive | outcome [10]: inactive

CC12CC1(C)C(=O)N(c1cc(Cl)cc(Cl)c1)C2=O (configuration not stated)
outcome [1]: inactive | outcome [8]: inactive | outcome [9]: inactive | outcome [2]: inactive

CC(C)C1CCC(Cc2ccc(Cl)cc2)C1(O)Cn1cncn1 (configuration not stated)
AC50 [1]: 10.3 µM (active) | outcome [5]: inactive | outcome [6]: inactive | outcome [7]: inactive | AC50 [10]: 11.7 µM (active) | outcome [2]: inactive

CCOC(=O)Nc1cccc(OC(=O)Nc2ccccc2)c1
outcome [1]: inactive | outcome [6]: inactive | outcome [7]: inactive | outcome [10]: inactive | outcome [2]: inactive

COc1cc(OC)nc(NC(=O)NS(=O)(=O)c2ncccc2C(=O)N(C)C)n1
outcome [1]: inactive | outcome [6]: inactive | outcome [7]: inactive | outcome [10]: inactive | outcome [2]: inactive

C[C@@H]1C[C@@H]([C@H](O)CC2CC(=O)NC(=O)C2)C(=O)[C@@H](C)C1
outcome [1]: inactive | outcome [2]: inactive

CCN(CC)C(=O)Cl
AC50 [1]: 2.82 µM (active)

CCC(C)(C)c1ccc(O)c(C(C)(C)CC)c1
outcome [11]: inactive | outcome [5]: inactive | outcome [6]: inactive | outcome [7]: inactive | outcome [10]: inactive | outcome [2]: inactive

CC(C)c1ccc(CO)cc1
outcome [5]: inactive

Fc1ccc(C2(Cn3cncn3)OC2c2ccccc2Cl)cc1 (configuration not stated)
outcome [1]: inactive | outcome [5]: inactive | AC50 [6]: 39.5 µM (active) | AC50 [7]: 23.7 µM (active) | AC50 [10]: 27.3 µM (active) | AC50 [2]: 14.9 µM (active)

CC(C)(C)CC(C)(C)c1ccc(O)cc1
outcome [12]: inactive

ClC1(Cl)C2(Cl)C3(Cl)C4(Cl)C(Cl)(Cl)C5(Cl)C3(Cl)C1(Cl)C5(Cl)C24Cl (configuration not stated)
outcome [13]: inactive
